# According to PubChem BioAssay (EPA / NIEHS):
# “And” between values parts separate entries of the source, which are not always exact repeats. Equal values may be shown once. Some structures have more than one record in an assay (separate samples or runs), and their calls can disagree. The source made the active and inactive calls. Rule for the calls: active = hit-call score of the fitted dose curve at least 0.9, where 1 is the maximum; inactive = score below 0.9.
# Read-out: CYP3A5 (gene 1577)
# Experiment: LTEA_HepaRG_CYP3A5: Life Technologies and Expression Analysis (LTEA) Assay for CYP3A5 using HepaRG (AID 2283493)
# Conditions: mRNA level, 48 h; actives raise or lower the signal
# Protocol: LTEA_HepaRG is a cell based, multiplexed-readout assay that uses HepaRG, a human liver cell line, with measurements taken at 48 hours after chemical dosing on a 96-well plate.LTEA_HepaRG_CYP3A5 is one of 102 assay component(s) measured in the LTEA HepaRG cell culture assay. It is a marker of NR mediated metabolism.Data from the assay component LTEA_HepaRG_CYP3A5 was analyzed into 1 endpoint. This assay endpoint, LTEA_HepaRG_CYP3A5, was analyzed with bidirectional fitting relative to DMSO as the negative control and baseline of activity. Using a type of inducible reporter, measures of mRNA induction for gain or loss-of-signal activity can be used to understand regulation of transcription factor activity. To generalize the intended target to other relatable targets, this assay endpoint is annotated to the cyp intended target family, where the subfamily is xenobiotic metabolism.
# A total of 1060 chemcials from the ToxCast library were tested in eight-point concentration-response experiments. Cell culture and cytotoxicity assays were conducted at Thermo Fisher Scientific's Custom Services facility (Madison, WI). A single lot of human HepaRG cells (Thermo Fisher Scientific, Frederick, MD) was used for the cell culture experiments. 96-well format collagen type I coated plates of human HepaRG cells were prepared using established methods. Briefly, cryopreserved HepaRG cells were thawed, plated at a density of approximately 100,000 cells/well in HepaRG Thaw, Plate, and General Purpose media (HPRG770, Thermo Fisher Scientific), and incubated for 48 hours. 0.5% DMSO was selected as vehicle control to balance the requisite need of DMSO in HepaRG cultures to maintain differentiation (for example, baseline metabolism, proportions of hepatocytes vs. cholangiocytes), while enabling further hepatic receptor pathway activation (for example, PXR and CAR) in response to chemical exposure. 48 hours after plating, the culture medium was replaced with HepaRG Serum-Free Incudtion Media. Cells were exposed to each test chemical in duplicate and maintained in CO2 incubators for another 48 hours. Chemical plates were thawed to room temperature and 200x concentrations of treatment groups were prepared. 8-point conentration-reponse curves were made with the highest exposure at 100 uM, followed by half-log dilutions, all in 0.5% DMSO. Each test plate contained variouse controls, induction positive controls (1mM phenobarbital), cytotoxicity positive controls ([…] aflatoxin B1), vehicle controls (0.5% DMSO), and total lysis controls (0.5% DMSO). Cell morphology images were taken using an Essen IncuCyte FLR automated microscope, with six 96-well plates imaged in about 24 minutes. Images were captured and exported and JPEG files. Spent culture media was transfered to black-well plates for the LDH assay, and remaining media was sorted at -80 C for later use. Cells were treated with RLT buffer and frozen until shipped for gene expression analysis. Total RNA was isolated from the cell suspension in 75 uL of Buffer RLT (Qiagen, Germantown, MD 20874) by Quintiles/Expression Analysis (Durham, NC) using a custom isolation procedure. Total RNA from each plate well was transferred to a preamplification plate. Fluidigm's 96.96 Dynamic ArrayTM (Fluidigm, Amsterdam, the Netherlands) technology was used for gene expression analyses by quantitative reverse transcription polymerase chain reaction (qRT-PCR, performed by Quintiles/Expression Analysis, Durham, NC)89. Standard TaqManTM Assays (Applied Biosystems/ThermoFisher Scientific, Foster City, CA) were used to assess the expression of 93 genes selected based on their selectivity and sensitivity to important hepatic receptors known to be modulated by environmental chemicals; importance in human hepatocyte functionality; and hepatotoxicity. […]
SMILES,outcome,AC50
Fc1ccc(Oc2ccnc3cc(Cl)cc(Cl)c23)cc1,inactive,
COc1nc(NC(C)C)nc(NC(C)C)n1,inactive,
O=C(Nc1ccccc1)Nc1ccnc(Cl)c1,,49.1 µM (active)
CCCCNC(=O)OCC#CI,inactive,
CNC(=O)ON=CC(C)(C)SC,inactive,
CC(C)C1(C)N=C(c2nc3ccccc3cc2C(=O)O)NC1=O (stereo not given),inactive,
CCOP(=S)(OCC)SCn1c(=O)oc2cc(Cl)ccc21,inactive,
CC(Oc1ccc(Cl)cc1Cl)C(=O)O (stereo not given),inactive,
O=C(O)c1nc(Cl)ccc1Cl,inactive,
Cc1c(F)c(F)c(COC(=O)C2C(/C=C(\Cl)C(F)(F)F)C2(C)C)c(F)c1F (stereo not given),inactive,
COC(=O)C(C)Oc1ccc(Oc2ccc(Cl)cc2Cl)cc1 (stereo not given),inactive,
C=CCC1=C(C)C(OC(=O)C2C(C=C(C)C)C2(C)C)CC1=O (stereo not given),inactive,
CCCN(CCC)c1c([N+](=O)[O-])cc(S(N)(=O)=O)cc1[N+](=O)[O-],inactive,93.8 µM (active) and 50 µM (active)
CCCCNC(=O)n1c(NC(=O)OC)nc2ccccc21,inactive,
COC(=O)C=C(C)OP(=O)(OC)OC,inactive,
CNC(=S)S,inactive,
COc1ccc(C(c2ccc(OC)cc2)C(Cl)(Cl)Cl)cc1,inactive,
CCCCC(CC)COC(=O)c1ccccc1C(=O)OCC(CC)CCCC (stereo not given),inactive,
COC(=O)c1ccccc1C(=O)OC,inactive,

SMILES,outcome,AC50
Cc1cc(Cl)ccc1OCC(=O)O,inactive,
C=CC1(C)OC(=O)N(c2cc(Cl)cc(Cl)c2)C1=O (stereo not given),inactive,
CCOc1cc(Oc2ccc(C(F)(F)F)cc2Cl)ccc1[N+](=O)[O-],inactive,
CC1COC(Cn2cncn2)(c2ccc(Oc3ccc(Cl)cc3)cc2Cl)O1 (stereo not given),,84.1 µM (active)
CC(C)(C)c1ccc(CSc2cnn(C(C)(C)C)c(=O)c2Cl)cc1,,2.11 µM (active)
Cc1ccc(-c2c(Cl)nc(C#N)n2S(=O)(=O)N(C)C)cc1,inactive,
O=C(O)COc1nc(Cl)c(Cl)cc1Cl,inactive,
CCNc1nc(Cl)nc(NCC)n1,inactive,
CC1=C(C(=O)Nc2ccccc2)SCCO1,inactive,
CS/C(C)=N/OC(=O)N(C)SN(C)C(=O)O/N=C(\C)SC,inactive,
CO/C=C(/C(=O)OC)c1ccccc1Oc1cc(Oc2ccccc2C#N)ncn1,inactive,62.6 µM (active) and 35.6 µM (active)
C=CCC1=C(C)[C@@H](OC(=O)[C@@H]2[C@@H](C=C(C)C)C2(C)C)CC1=O,inactive,
COP(=S)(OC)Oc1nc(Cl)c(Cl)cc1Cl,inactive,
CCOC(=O)C(Cl)Cc1cc(-n2nc(C)n(C(F)F)c2=O)c(F)cc1Cl (stereo not given),inactive,
CCOC(=O)CC(SP(=S)(OC)OC)C(=O)OCC (stereo not given),inactive,
CCON=C(CC)C1=C(O)CC(c2c(C)cc(C)cc2C)CC1=O (stereo not given),inactive,
CN(C)C(=S)SSC(=S)N(C)C,inactive,
COP(N)(=O)SC (stereo not given),inactive,
COC(=O)N(OC)c1ccccc1COc1ccn(-c2ccc(Cl)cc2)n1,,87 µM (active)
